The list is not random: actives were taken first. Their share in the collection is about 5.7%.
NPSR antagonist: antagonists of human neuropeptide S receptor cAMP signaling; Potency, µM (doses to about 38.3 µM), inactives show at the top dose activity change, negative = inhibition, most hits filed as inhibitors; 220,000 compounds, 1% hits; CHO-NPSR cells, cAMP TR-FRET, antagonist mode; also: nearly all actives have a fitted effect of over 50% in size
Target sequence (Q6W5P4 whole entry, looked up): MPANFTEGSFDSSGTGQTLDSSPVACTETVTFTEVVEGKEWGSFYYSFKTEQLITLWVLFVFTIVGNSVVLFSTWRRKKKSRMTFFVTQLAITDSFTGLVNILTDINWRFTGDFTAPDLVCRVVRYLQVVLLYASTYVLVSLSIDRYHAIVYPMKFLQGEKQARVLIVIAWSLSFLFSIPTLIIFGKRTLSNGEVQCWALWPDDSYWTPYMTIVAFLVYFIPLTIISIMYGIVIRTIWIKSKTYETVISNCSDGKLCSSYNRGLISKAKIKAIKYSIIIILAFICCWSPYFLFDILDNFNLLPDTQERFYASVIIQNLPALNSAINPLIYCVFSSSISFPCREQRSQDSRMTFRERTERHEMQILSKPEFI
B2AR arrestin: recruits beta-arrestin to the human beta2-adrenergic receptor; P07550; beta-arrestin recruitment to beta2AR, cell-based reporter; Potency, µM (top dose mostly 46.1 µM), for inactives: at the top dose activation, most hits filed as activators; 330,000 compounds, 0.02% hits; AID 492947;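 also: 0% = DMSO controls and full agonism = EC100 isoproterenol or metaproterenol; nearly all actives have a fitted effect of over 65% in size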
VP16 counter: inhibits Gal4-VP16 luciferase reporter, ROR gamma counter-screen; Drosophila S2 Gal4-VP16 UAS-luciferase, luminescence, 20 h; Potency, µM (doses to about 53.6 µM), inactives show at the highest dose activity, negative = inhibition, actives largely listed as inhibitors; 310,000 compounds, 3.5% hits;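 also: Gal4-VP16 expression switched on by copper sulfate through the metallothionein promoter; nearly all actives have a fitted effect of over 50% in size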
RORgamma inh: ROR gamma (mouse) transcription inhibition; Potency, µM (highest dose often 53.6 µM), for the others: at the top dose activity change, negative = inhibition, hits mostly inhibitors; Drosophila S2 Gal4-RORgamma UAS-luciferase reporter, 20 h; P51450; 310,000 compounds, 5.4% hits; also: nearly all actives have a fitted effect of over 60% in size
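ROR gamma transcriptional activity was tracked as Gal4-UAS luciferase output in stably transfected Drosophila Schneider cells, with compound added 1 hr before 700 uM copper sulfate induction and a 20 hr ambient-temperature incubation.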
* marks the source's active call; other numbers are inactive results; ? = inconclusive; / = not tested or not shown; [ ] = another dose, or the depositor's remark. Calls follow the shape of the dose curve; as a rule, active = well fitted curve in the direction sought with a large enough effect; inconclusive = small, poorly fitted or top-dose-only effect, or another doubt; inactive = no such curve, though single readings can be large; an effect the other way counts as inactive or inconclusive. Unless noted, % is scaled to controls: 0 for no effect and ±100 for the full control effect; potency is read from the fitted curve at half-maximal effect.

SMILES	NPSR antagonist	B2AR arrestin	VP16 counter	RORgamma inh
Cc1ccc(C(=O)Nc2ncc([N+](=O)[O-])s2)cc1	/	-0.6%	2µM*	0.891µM*
CCCNc1nc2c(c(=O)n(C)c(=O)n2C)n1Cc1cccc(C)c1	4.1%[46.1 µM]	0.3%	5.01µM*	-32.3%
Cn1ccsc1=NC(=O)c1cc(S(=O)(=O)N2CCOCC2)ccc1F	/	0.0%	/	/
COC(=O)C1=C(C)N(Cc2ccc(OC)cc2)C(=O)C1	-17.8%[46.1 µM]	0.2%	?	?
Oc1ccc(/C=N/NC(=S)NCc2ccco2)cc1	-5.8%[46.1 µM]	-0.1%	-10.4%	11.2µM*
CC(C)NC(=S)N/N=C/c1c[nH]c2ccccc12	-1.1%	9.0%	1.41µM*	3.55µM*
COc1cc(N2C(=O)C=CC2=O)c(OC)cc1Cl	?	-0.4%	4.47µM*	5.62µM*
CCC(=O)NC(c1ccc(C)cc1)c1cc(Cl)c2cccnc2c1O (stereo unspecified)	/	-0.6%	/	/
Cc1cnn(C(=S)NCCc2ccccc2)c1	-12.3%[46.1 µM]	-0.2%	?	14.1µM*
CCOC(=O)C(C)On1c(-n2nc(C)cc2C)nc2ccccc2c1=O (stereo unspecified)	/	0.0%	6.31µM*	2.51µM*
CC(C)(C)c1ccc(C(=O)N2CCC(=O)N(C(COCc3ccccc3)Cc3ccccc3)CC2)cc1 (stereo unspecified)	?	-0.5%	14.1µM*	22.3%
CCC(C)NS(=O)(=O)c1cc2c3c(c1)CCN3C(=O)CC2 (stereo unspecified)	/	0.6%	-9.0%	-6.5%
O=C(Nc1nc(-c2cccs2)c(C(=O)C(F)(F)F)s1)c1ccco1	10µM*	0.1%	0.0%	?
CC(C)Cc1nnc(NC(=O)CCC(=O)N2CCN(c3ccccc3F)CC2)s1	/	0.5%	-9.6%	-5.7%
Cc1cc(-c2ccccc2)nc(N/N=C/c2cccnc2)n1	-7.1%	0.0%	-6.9%	-9.8%
Cc1cc(/C=N/n2cnnc2)c(C)n1-c1ccc(OCc2ccc(Cl)cc2Cl)cc1	?	-0.1%	11.2µM*	0.0%
CC(C)n1c(CN(C)Cc2ccccc2)nc2c1c(=O)n(C)c(=O)n2C	/	-1.0%	1.26µM*	?
COc1cccc(C(=O)Oc2c(CN3CCOCC3)cc(Cl)c3cccnc23)c1	10µM*	10.5%	4.47µM*	2.82µM*
COc1cc(/C=C/C(=O)c2c(O)ccc3c(C)cc(=O)oc23)ccc1O	-12.7%[46.1 µM]	/	?	12.6µM*
Cc1c(CCO)c(=O)n(C)n1C(=O)c1ccc(F)cc1	-2.3%[46.1 µM]	-0.3%	-11.4%	-15.7%
COc1cc(/C=C2\SC(=S)N(NC(=O)c3ccncc3)C2=O)ccc1O	50.6%	-1.0%	-8.2%	-13.7%
CCN(CC)C(=S)SCC(=O)Nc1nc(-c2ccccc2)c(-c2ccccc2)o1	-32.2%	-0.1%	8.91µM*	4.47µM*
COc1ccc(Oc2nc(-c3ccccn3)ncc2OC)cc1	-1.5%	-0.9%	-19.7%	7.08µM*
COc1cccc(N2CCN(C(=S)Nc3ccccc3OC)CC2)c1	/	-0.2%	5.8%	-15.1%
COc1cccc(-c2nc(N3CCN(C)CC3)c3ccccc3n2)c1	/	/	-4.2%	-14.9%
SMILES	NPSR antagonist	B2AR arrestin	VP16 counter	RORgamma inh
Cc1ccccc1-c1ccc2ncnc(-n3ccnc3)c2c1	/	/	12.6µM*	11.2µM*
COc1ccc(-n2cc(CN3CCCC3)c(-c3cccc(F)c3)n2)cc1	2.4%	-0.4%	-3.0%	-14.9%
O=S(=O)(c1cccc(NC(=S)N2CCN(c3ccc(F)cc3)CC2)c1)C(F)F	-32.9%	-0.1%	?	40.6%
CCOc1ccccc1CNc1ncnc2ccc(-c3c(C)noc3C)cc12	/	-0.2%	?	39.8µM*
CCCCn1c(O)c(N=Nc2ccccn2)c2ccccc21	-20.3%	-0.9%	?	10µM*
CCOc1cc(/C=C2\SC(=N)N(c3nonc3N)C2=O)ccc1OCC(N)=O	20.2%	-0.7%	-6.6%	?
COc1ccc(NS(=O)(=O)c2cc3c(cc2C)N(C(C)=O)CCO3)cc1OC	/	-3.6%	-16.5%	23.9%
COc1ccc(-c2nc3ccccc3[nH]2)cc1	-2.3%[46.1 µM]	-0.3%	8.91µM*	7.94µM*
CCC(=O)NC(=S)Nc1ccc(NC(=S)NC(=O)c2ccccc2)cc1	-25.2%	-0.1%	?	3.16µM*
CCOc1ccc(-n2cc(-c3ccc(OC)c(OC)c3)[nH]c2=S)cc1	2.9%	0.0%	?	1.26µM*
Cc1cccc(N2CN(Cc3cccnc3)CNC2=S)c1	1.4%[46.1 µM]	-0.4%	4.3%	-4.6%
Cc1ccc(S(=O)(=O)Nc2cc(Cl)c(O)c3ncccc23)cc1	/	4.8%	1.26µM*	0.708µM*
O=C(Nc1ccc(C2=NCCN2)cc1)c1ccc(Cl)c(C(=O)Nc2ccc(C3=NCCN3)cc2)c1	2.2%	-0.7%	8.4%	2.2%
OCCNCc1ccc(OCc2ccc(Cl)cc2Cl)cc1	-31.4%	-0.1%	-2.1%[10 µM]	12.6µM*
O=S1(=O)Nc2c(ccc3cccnc23)-c2ccccc21	3.16µM*	?	2.51µM*	1.26µM*
N#Cc1nc(NCCO)nc(Nc2ccccc2)n1	/	/	-9.6%	/
Cc1cc(N/N=C/c2ccc(Cl)cc2)nc(NCc2ccccc2)n1	1.2%	-1.1%	?	?
COc1cccc(/C=N/Nc2ncnc3c2[nH]c2ccc(C)cc23)c1OC	-22.2%	0.2%	?	6.31µM*
Nc1n[nH]c(=S)n1-c1ccc(Cl)cc1	-8.4%	0.1%	-18.7%	-9.3%
Cc1ccc(S(=O)(=O)NC(Cc2ccccc2)C(=O)NN)cc1 (stereo unspecified)	/	-0.8%	3.8%	-16.5%
N#C/C(=C(/O)CCl)c1nnc2n1CCCCC2	-2.4%	-0.2%	-27.3%	?
Cc1cccc2[nH]c(SCC(=O)N3CCOCC3)nc12	11.2%	-0.4%	29.2%	36.3%
COc1ccc(C(=O)NCc2nnc(SCC(=O)Nc3nc4ccccc4s3)o2)cc1	12.9%	0.4%	11.2µM*	11.2µM*
Cn1cccc1C(=O)N1CCC2(CCN(Cc3ccccc3)CC2)CC1	/	/	-3.0%	8.1%
CCC(=O)O[C@@H]1[C@H](C)O[C@H](O[C@H]2[C@@H](N(C)C)[C@H](O)[C@@H](O[C@@H]3[C@@H](CC=O)C[C@@H](C)[C@@H](O)/C=C\C=C/C[C@@H](C)OC(=O)C[C@@H](OC(=O)CC)[C@H]3OC)O[C@H]2C)C[C@]1(C)O	/	/	-11.8%[17 µM]	-4.5%[2.98 µM]
SMILES	NPSR antagonist	B2AR arrestin	VP16 counter	RORgamma inh
O=C(N/N=C/C=C/c1cccc([N+](=O)[O-])c1)c1ccncc1	-35.4%	0.0%	?	7.08µM*
O=C(NC(=S)Nc1cccnc1Cl)c1ccc(F)cc1	/	0.4%	?	?
Clc1ccc(CN2C3=NCCN3c3ccccc32)cc1Cl	1.0%[46.1 µM]	-0.5%	-15.9%	17.8µM*
CCCOc1ccc(CSc2nc3ccccc3[nH]2)cc1	-3.8%[46.1 µM]	0.5%	6.31µM*	?
Cc1cc2nc3n(c2cc1C)CCCN3	/	0.0%	-10.0%	1.58µM*
Cc1ccc2oc(Nc3nc(-c4ccccc4)cc(=O)[nH]3)nc2c1	-44.0%	0.1%	-14.0%	2.82µM*
COc1cccc(C(=O)/C=C/Nc2ccc(S(=O)(=O)Nc3cccc(C(C)=O)c3)cc2)c1	?	-0.2%	10µM*	15.4%
O=C(O)C(Cc1ccc(Cl)cc1)NS(=O)(=O)c1ccc(Cl)cc1 (stereo unspecified)	/	0.4%	-4.7%	6.1%
CC(C)[C@@H](N)C(=O)N/N=C/c1ccc2ncccc2c1	14.2%	-0.3%	-1.1%	24.0%
Cc1csc2c(N3CCC(C(=O)O)CC3)ncnc12	6.5%	-0.5%	4.6%	10.1%
COc1ccc(-c2nc(=S)c3ccc4ccccc4c3[nH]2)cc1	-21.7%	-0.2%	?	5.62µM*
CCCCC/C=C\C[C@@H](O)/C=C/C=C/C=C/[C@@H](O)CCCC(=O)O	/	/	2.4%	10.2%

Source: PubChem (National Center for Advancing Translational Sciences (NCATS))
